# HT1080-NT tox = kills 2HG-producing HT-1080-NT fibrosarcoma cells. HT-1080-NT fibrosarcoma viability, CellTiter-Glo ATP luminescence, 48 h. Potency, µM (titrated, usually from 46.1 µM), for inactives: at the highest dose activity, negative = less viability, hits mostly cytotoxic. 360,000 compounds, 1.6% hits. AID 686970;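 note: NT is the 2HG producing partner of a matched IDH1 knockdown line; 0% = DMSO-treated cells and -100% = media-only wells without cells; nearly all actives have a fitted effect of over 55% in size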
#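 Read-out is CellTiter-Glo luminescence after 10 minutes at room temperature, following 48 hours' compound treatment of HT-1080-NT cells (750 cells/well, RPMI, 5% FBS, 37 degrees C).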
# ATXN2 expr inh = ATXN2 expression inhibition | HEK-293 ATXN2-luciferase reporter, luminescence, 24 h | Potency, µM (highest dose often 57 µM), without a hit: at the top dose activity change, negative = inhibition, usual class: inhibitors | 360,000 compounds, 0.72% hits; note: % is set by controls: 0 for no effect and ±100 for the full control effect; nearly all actives have a fitted effect of over 55% in size
#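 qHTS (up to 57 uM final) was run with 24 h compound exposure of reporter cells at 37 °C. Each well was multiplexed: SteadyGlo luminescence measured ATXN2-luciferase expression after a fluorogenic Gly-Phe-AFC viability readout (25 uM final).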
# ATXN viability = reduces viability in counter-screen for ATXN expression inhibitors. 400,000 compounds, 0.49% hits. AID 651635. Potency, µM (highest dose often 56.7 µM), usual class: cytotoxic. S2 cells (HEK-293 line with an ATXN2-luciferase reporter) viability, CellTiter-Fluor protease fluorescence, 24 h; note: nearly all actives have a fitted effect of over 40% in size
# TGFb SMAD3 inh = blocks TGF-b signaling; 410,000 compounds, 1.2% hits; HepG2 CAGA-GFP TGF-b/SMAD3 reporter, GFP fluorescence, 18 h; TGF-beta stimulated, 500 pg/mL final; Potency, µM (doses to about 46.1 µM), for inactives: at the top dose activity, negative = inhibition, most hits filed as inhibitors; AID 588855; note: % is set by controls: 0 for no effect and ±100 for the full control effect; nearly all actives have a fitted effect of over 65% in size
#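 Smad-responsive CAGA-GFP expression was quantified in HEPG2 cells exposed to compounds and 500 pg/mL final TGF-beta for 18 h at 37 degrees C; unstimulated wells defined full inhibition.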
# HT1080 IDH1KD tx = kills HT-1080 cells with IDH1 knockdown; HT-1080 IDH1 knockdown viability, ATP luminescence, 48 h; Potency, µM (top dose mostly 46.1 µM), for the others: top-dose activity, negative = toxicity, hits mostly cytotoxic; 360,000 compounds, 2% hits;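 note: 0% = DMSO wells and -100% = cell-free medium wells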
#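 IDH1KD HT-1080 cells, 750/well, RPMI + 5% FBS; compound pinned after 2 h settling; 48 h, 37 °C; CellTiter-Glo luminescence; % activity normalised to DMSO and no-cell wells; curves fitted, classed by r2 and efficacy.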
# HepG2 tox-1 = kills HepG2 cells in TGF-b inhibitor counter-screen; HepG2 CAGA-GFP viability, ATP luminescence, 18 h; 410,000 compounds, 0.76% hits; Potency, µM (series often up to 46.1 µM), inactives show top-dose activity change, negative = cytotoxicity, most hits filed as cytotoxic
#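 CellTiter-Glo luminescence gave cytotoxicity after 18 hours at 37 degrees C. The cells were HepG2 CAGA-GFP in 1% FBS DMEM, stimulated with 500 pg/mL TGF-beta after compound addition. %Activity was normalised to no-cell wells (complete cell-killing) and DMSO (no toxicity), and curves were fitted and classified.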
# TGFb CAGA inh = confirmation of TGF-b signaling inhibitors in HepG2 reporter cells | shares compounds with TGFb SMAD3 inh | HepG2 CAGA-GFP TGF-b reporter, GFP fluorescence, 18 h; cells stimulated with TGF-beta, 500 pg/mL | Potency, µM (doses to about 46.1 µM), inactives show at the highest dose activity, negative = inhibition, usual class: inhibitors | 1,600 compounds, 63% hits; note: % is set by controls: 0 for no effect and ±100 for the full control effect; nearly all actives have a fitted effect of over 65% in size
# HepG2 tox-2 = toxic to HepG2 cells in TGF-b counterscreen; shares compounds with TGFb SMAD3 inh; HepG2 CAGA-GFP viability, ATP luminescence, 18 h; cells stimulated with TGF-beta, 500 pg/mL; Potency, µM (series often up to 46.1 µM), for inactives: at the highest dose activity, negative = cytotoxicity, actives largely listed as inhibitors; 1,600 compounds, 27% hits; note: % is set by controls: 0 for no effect and ±100 for the full control effect; nearly all actives have a fitted effect of over 70% in size
# TGFb CCL64 inh = orthogonal confirmation of TGF-b inhibitors in CCL64 cells. shares compounds with TGFb SMAD3 inh. CCL64 CAGA-GFP reporter, TGF-b stimulated, GFP fluorescence, 18 h. Potency, µM (doses to about 46.1 µM), inactives show at the top dose activity, negative = inhibition, most hits filed as inhibitors. 1,600 compounds, 41% hits. AID 720536; note: nearly all actives have a fitted effect of over 65% in size
# COP TGFb inh = blocks TGF-b signaling in HepG2 COP reporter. shares compounds with TGFb SMAD3 inh. HepG2 COP-GFP TGF-b reporter, GFP fluorescence, 18 h; cells stimulated by added recombinant TGF-beta. Potency, µM (highest dose often 46.1 µM), without a hit: at the top dose activity, negative = inhibition, actives largely listed as inhibitors. 1,600 compounds, 3% hits. AID 720537; note: nearly all actives have a fitted effect of over 70% in size
# * hit, by the source's call; i = inactive; u = inconclusive; x = not tested or not shown; [ ] = dose if it differs, or a comment. Rows were chosen to be rich in hits. Some 3.8% of all compounds tested hit in one or more screens of this group. Calls come from the whole dose curve; as a rule, active = well fitted curve in the direction sought with a large enough effect; inconclusive = small, poorly fitted or top-dose-only effect, or another doubt; inactive = no such curve, though single readings can be large; an effect the other way counts as inactive or inconclusive. Potency is the fitted concentration of half-maximal effect.
SMILES,HT1080-NT tox,ATXN2 expr inh,ATXN viability,TGFb SMAD3 inh,HT1080 IDH1KD tx,HepG2 tox-1,TGFb CAGA inh,HepG2 tox-2,TGFb CCL64 inh,COP TGFb inh
O=S(=O)(c1ccc(NC(=S)NN=Cc2ccccc2O)cc1)N1CCCCC1,-11%,-24%,i,13µM*,u,-6%,16µM*,u,u,1%
Cc1ncc2c(c1CNS(=O)(=O)N(C)C)CCN(C(=O)c1ccc(F)cc1Cl)C2,x,x,i,x,x,x,x,x,x,x
COc1ccc2c(C)c(Cl)c(=O)oc2c1,8%,-8%,i,-1%,14%,0%,x,x,x,x
CC(=O)N1CCN(C2=Nc3cccc4cccc2c34)CC1,1%,-4%,i,-1%,1%[9.24 µM],0%,x,x,x,x
CN(C)c1ccc(CN(Cc2ccco2)C(=O)COc2ccc(F)cc2)cc1,x,x,x,x,x,-13%,x,x,x,x
COc1ccc(-c2ccc(C(C)=O)cc2)cc1C1C2C=CCC(C)C2C(=O)N1Cc1ccccc1 (stereo not given),x,x,x,-2%,x,3%,x,x,x,x
CCc1noc(C)c1C(=O)Nc1nc(-c2ccc(Cl)cc2Cl)cs1,2%,-34%,u,11µM*,0%,-5%,15µM*,15µM*,u,46%
CSc1cccc(NC(=O)CCCOc2ccc(Cl)cc2C)c1,u,5%,i,13µM*,u,-19%,21µM*,-21%,16%,-16%
O=S(=O)(CCOc1ccccc1)c1nc2ccccc2[nH]1,u,31%,i,16µM*,u,-33%,6.5µM*,23µM*,16µM*,u
O=[N+]([O-])c1c(Nc2cccc(O)c2)cc(Cl)c2nonc12,5.2µM*,u,10µM*,3.5µM*,8.2µM*,3.5µM*,2.9µM*,3.3µM*,2.9µM*,4.6µM*
CCN(CC)CC(C)(C)C(=O)/C=C/c1ccc(/C=C/C(=O)C(C)(C)CN(CC)CC)cc1,5.8µM*,4µM*,5.6µM*,4.5µM*,1.6µM*,5µM*,3.3µM*,3.3µM*,4.6µM*,u
CCOC(=O)c1ccc(OCCN2C[C@H](O)[C@@H](O)[C@H](O)[C@H]2CO)cc1,x,19%,i,x,x,x,x,x,x,x
Cc1ccnc(Nc2nc(-c3ccccc3)cs2)c1,-19%,x,i,10µM*,u,-71%,-26%,-4%,0%,6%
C=C(C(=O)c1ccccc1)C(CC(=O)c1ccccc1)c1ccccc1 (stereo not given),u,25µM*,u,13µM*,12µM*,4%,9.2µM*,10µM*,9.2µM*,-17%
O=C(C1CCC(CNS(=O)(=O)c2cccc3nsnc23)CC1)N1CC=C(c2ccccc2)CC1 (stereo not given),-13%,u,i,8.9µM*,u,-52%,u,u,u,12%
Oc1ccc(C[C@H]2CNC(=S)N2CC2CCCN2C[C@H](Cc2ccc(O)cc2)N2C[C@H](Cc3ccccc3)N(CC3CCCCC3)C2=S)cc1 (stereo not given in full),-25%,u,u,7.9µM*,-27%,-1%,6.5µM*,u,u,-5%
Cc1ccc2nc(/N=C(\N)NC(=O)NC3CCCCC3)nc(C)c2c1,15µM*,u,28µM*,10µM*,23µM*,-17%,12µM*,u,16µM*,54%
Cc1ccc(C2(c3ccccc3)NC(=O)N(CC(=O)NCc3ccccc3)C2=O)cc1C (stereo not given),-20%,-22%,u,11µM*,-17%,-28%,7.3µM*,u,u,42%
CCN(C[C@H]1N[C@@](Cc2ccccc2)(C(=O)OC)[C@H]2C(=O)N(Cc3ccccc3)C(=O)[C@@H]12)C(=O)Nc1ccc(C)cc1,u,-9%,u,u,u,-13%,15µM*,-14%,u,13%
CC1=C(C(=O)c2ccccc2)C(c2ccc(O)cc2)NC(=S)N1 (stereo not given),-2%,x,x,-24%,5%,-17%,x,x,x,x

# High-throughput results as filed in PubChem BioAssay.
